Assay [1] can be described thus: compounds binding Alexa647 anti-His antibody – biochemical, small-molecule microarray, 635 nm fluorescence, artefact control for SMM control protein annotation, primary screen (AID 1128).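 Also: score merges feature fluorescence with signal-to-noise for each printed compound spot.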 The settings on record: higher = more signal.
For assay [2], the system named is Human papillomavirus type 1a E7 protein (residues 1-88). Put plainly: HPV1a E7 small-molecule binders, primary screen, biochemical, small-molecule microarray, residues 1-88, 635 nm (AID 1129). The settings on record: small-molecule microarray binding, fluorescence 635 nm; higher = more signal.
The target in assay [3] is Focal adhesion kinase 1 (Homo sapiens) (UniProt Q05397). Put plainly: PTK2 protein binding on printed compound slides – biochemical, small-molecule microarray, 635/667 nm fluorescence, BSA, DTT, primary screen (AID 1130).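 Also: composite of spot emission at 667 nm and signal to noise over triplicate slides.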 The settings on record: 635 nm fluorescence, higher = more signal.
Assay [4] concerns Fibrinogen (Alexa647-labelled). Put plainly: Alexa647-fibrinogen binding to printed small molecules – biochemical, small-molecule microarray, 635/667 nm fluorescence, artefact control for SMM control-protein annotation, profiling panel (AID 1131).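 Also: z-score merges 667 nm fluorescence with per-spot signal-to-noise over triplicate slides.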 Particulars: fibrinogen-A647 binding fluorescence, higher = more signal.
The target of assay [5] is Follistatin (Homo sapiens) (UniProt P19883). Put plainly: FST protein binding to printed compounds – biochemical, small-molecule microarray, 635/667 nm fluorescence, primary screen (AID 1132). The settings on record: 635 nm fluorescence, higher = more signal.
Assay [6] deals with Fibroblast growth factor 2 (Homo sapiens) (UniProt P09038). Put plainly: basic fibroblast growth factor binding to printed compounds – biochemical, small-molecule microarray, 635/667 nm fluorescence, primary screen (AID 1133). Particulars: FGF2, fluorescence 635/667, higher = more signal.
Assay [7] can be described thus: JC-1 mitochondrial potential readout, lung cancer cells – cell-based, A549, JC-1 fluorescence, basal, 24 h, 100 nL, profiling panel (AID 1138).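 Also: A549 lung adenocarcinoma cells under basal conditions with no added stimulus; test concentration not given here.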 Particulars: higher = more signal.
The test system of assay [8] is Lefty1. Put plainly: Lefty1 protein binding to printed compounds – biochemical, small-molecule microarray, 635/667 nm fluorescence, primary screen (AID 1139). The settings on record: fluorescence 635/667, higher = more signal.
In assay [9] the test system is wheat germ agglutinin (Triticum aestivum), Alexa647-labelled. Put plainly: Alexa647-WGA lectin binding to printed small molecules – biochemical, small-molecule microarray, 635/667 nm fluorescence, artefact control for SMM control-protein annotation, profiling panel (AID 1140).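 Also: score merges 667 nm feature emission with signal to noise over triplicate slides.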 Particulars: WGA-A647 binding, 635 nm fluorescence, higher = more signal.
Assay [10] has as its target Luciferin 4-monooxygenase (Photinus pyralis) (UniProt P08659). Put plainly: inhibition of purified Photinus pyralis luciferase – biochemical, luminescence, purified enzyme, 2006 set, primary screen (AID 1141).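 Also: cell-free assay with purified firefly luciferase at 100 ng per well in PBS; test concentration not given here.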 Particulars: purified firefly luciferase, SteadyGlo luminescence, 30 min; higher = more signal, called active from +8 up or from −8 down.
Assay [11] concerns Wnt5a (protein binding on small-molecule microarray). Put plainly: small molecules binding Wnt5a protein – biophysical, small-molecule microarray, 635/667 nm fluorescence, primary screen (AID 1142).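 Also: fluorescence read at 667 nm with signal to noise per printed feature.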 Particulars: 635 nm fluorescence, higher = more signal.
A short description of assay [12]: ATP-based viability of Huh7 replicon cells – cell-based, CellTiter-Glo luminescence, basal, 48 h, cytotoxicity control for HCV replication inhibitor project, primary screen (AID 1143).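 Also: Huh7 hepatoma cells carrying a hepatitis C replication reporter with no stimulus; test concentration not given here.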 Particulars: higher = more signal, called active from +8 up or from −8 down.
A short description of assay [13]: Pseudomonas biofilm growth suppression – PAO1 strain, BacTiter-Glo luminescence, LB-PBS, primary screen (AID 1144). Particulars: P. aeruginosa PAO1 biofilm, 12 h, higher = more signal.
Assay [14] is described as follows: basal CRE-LacZ reporter activity in PC12 – cell-based, unstimulated, primary screen (AID 1145). The settings on record: no forskolin, luminescence, 4.5 h, higher = more signal, called active from +8 up or from −8 down.
The nature of assay [15]: forskolin-driven CRE-LacZ activity in PC12 – cell-based, CRE-LacZ reporter, forskolin-stimulated, primary screen (AID 1146).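 Also: PC12 cells with 6xCRE LacZ reporter stimulated by forskolin 10 µM; beta-galactosidase reporter signal reflecting CREB driven transcription.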 The settings on record: luminescence, 4.5 h, higher = more signal, called active from +8 up or from −8 down.
For assay [16], the target named is Streptavidin (Streptomyces avidinii) (UniProt P22629). Put plainly: compounds binding control protein streptavidin – biophysical, small-molecule microarray, 635/667 nm fluorescence, artefact control for SMM compound annotation, primary screen (AID 1147).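 Also: signal reflects streptavidin binding to arrayed compounds as a control protein.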 The settings on record: higher = more signal.
The nature of assay [17]: probe aInhba binding on compound microarray – biochemical, small-molecule microarray, 635/667 nm fluorescence, primary screen (AID 1148).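 Also: score merges 667nm spot fluorescence with signal-to-noise for antibody binding to printed compounds.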 The settings on record: higher = more signal.
The target in assay [18] is Torsin-1A (Homo sapiens) (UniProt O14656). Put plainly: TOR1A wild-type binding on microarray – cell lysate, small-molecule microarray, lysate, 635/667 nm, primary screen (AID 1149). The settings on record: COS7 hTOR1A-WT lysate, 635 nm fluorescence, higher = more signal.
Assay [19] has the same target. Put plainly: torsin A mutant lysate binding on microarrays – cell lysate, small-molecule microarray, COS7 lysate, 635/667 nm fluorescence, primary screen (AID 1150).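 Also: score pools 667 nm emission and signal to noise measuring lysate protein binding.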 Particulars: COS7 hTOR1A mutant lysate, 635 nm fluorescence, higher = more signal.
Assay [20] has as its system Sonic hedgehog protein (Shh). Put plainly: Sonic hedgehog microarray binding compounds – biochemical, small-molecule microarray, 635/667 nm fluorescence, primary screen (AID 1151).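 Also: Shh protein binding to compounds spotted on small-molecule microarray slides; score combines spot fluorescence intensity with signal-to-noise across triplicate slides.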 The settings on record: 635 nm fluorescence, higher = more signal.

Each structure is given as a SMILES string. Values joined by “and” are separate entries in the source; they are usually repeats but may differ in a detail not shown here. Equal values may be shown once. Active and inactive are the calls of the source. Unless noted, no rule for the calls is given here.

Sequence of Luciferin 4-monooxygenase (Photinus pyralis) (P08659 whole entry, looked up): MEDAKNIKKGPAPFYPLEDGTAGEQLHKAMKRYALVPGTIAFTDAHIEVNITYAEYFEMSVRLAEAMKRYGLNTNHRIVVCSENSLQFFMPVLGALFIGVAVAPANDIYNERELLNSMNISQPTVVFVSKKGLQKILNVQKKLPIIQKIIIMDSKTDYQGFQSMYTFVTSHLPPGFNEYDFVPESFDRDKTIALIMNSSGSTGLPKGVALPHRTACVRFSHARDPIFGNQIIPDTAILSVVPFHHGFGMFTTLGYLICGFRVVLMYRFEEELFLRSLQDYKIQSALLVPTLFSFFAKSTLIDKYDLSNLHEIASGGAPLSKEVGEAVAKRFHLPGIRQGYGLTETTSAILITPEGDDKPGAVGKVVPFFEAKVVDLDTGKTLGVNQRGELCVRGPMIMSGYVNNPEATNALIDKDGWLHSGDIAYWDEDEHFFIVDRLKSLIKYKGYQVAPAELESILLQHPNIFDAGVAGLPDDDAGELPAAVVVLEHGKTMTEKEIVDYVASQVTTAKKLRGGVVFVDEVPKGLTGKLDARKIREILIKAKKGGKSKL
Sequence of Streptavidin (Streptomyces avidinii) (P22629 whole entry, looked up): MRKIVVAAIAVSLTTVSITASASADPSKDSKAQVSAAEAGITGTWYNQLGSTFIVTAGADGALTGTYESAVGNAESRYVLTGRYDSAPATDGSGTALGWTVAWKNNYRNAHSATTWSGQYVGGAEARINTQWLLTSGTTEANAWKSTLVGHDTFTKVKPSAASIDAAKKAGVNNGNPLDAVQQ
Sequence of Follistatin (Homo sapiens) (P19883 whole entry, looked up): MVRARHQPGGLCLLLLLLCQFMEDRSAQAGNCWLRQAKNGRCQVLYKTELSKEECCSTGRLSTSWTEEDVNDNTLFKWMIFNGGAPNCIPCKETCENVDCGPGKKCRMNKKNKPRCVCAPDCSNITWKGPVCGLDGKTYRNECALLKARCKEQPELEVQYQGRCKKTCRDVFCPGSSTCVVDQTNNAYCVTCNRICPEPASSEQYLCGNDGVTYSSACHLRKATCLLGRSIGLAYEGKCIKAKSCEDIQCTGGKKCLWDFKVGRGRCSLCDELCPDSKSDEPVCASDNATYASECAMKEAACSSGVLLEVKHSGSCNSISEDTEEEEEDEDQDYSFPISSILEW
Sequence of Torsin-1A (Homo sapiens) (O14656 whole entry, looked up): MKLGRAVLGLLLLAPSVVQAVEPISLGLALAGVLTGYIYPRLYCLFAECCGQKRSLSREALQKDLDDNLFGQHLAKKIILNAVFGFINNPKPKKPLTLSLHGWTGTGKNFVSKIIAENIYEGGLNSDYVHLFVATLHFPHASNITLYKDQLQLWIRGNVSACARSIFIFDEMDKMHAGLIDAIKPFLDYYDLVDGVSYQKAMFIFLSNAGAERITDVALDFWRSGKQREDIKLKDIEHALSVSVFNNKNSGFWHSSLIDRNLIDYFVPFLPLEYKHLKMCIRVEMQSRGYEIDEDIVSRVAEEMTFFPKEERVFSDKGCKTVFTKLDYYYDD
Sequence of Focal adhesion kinase 1 (Homo sapiens) (Q05397 whole entry, looked up): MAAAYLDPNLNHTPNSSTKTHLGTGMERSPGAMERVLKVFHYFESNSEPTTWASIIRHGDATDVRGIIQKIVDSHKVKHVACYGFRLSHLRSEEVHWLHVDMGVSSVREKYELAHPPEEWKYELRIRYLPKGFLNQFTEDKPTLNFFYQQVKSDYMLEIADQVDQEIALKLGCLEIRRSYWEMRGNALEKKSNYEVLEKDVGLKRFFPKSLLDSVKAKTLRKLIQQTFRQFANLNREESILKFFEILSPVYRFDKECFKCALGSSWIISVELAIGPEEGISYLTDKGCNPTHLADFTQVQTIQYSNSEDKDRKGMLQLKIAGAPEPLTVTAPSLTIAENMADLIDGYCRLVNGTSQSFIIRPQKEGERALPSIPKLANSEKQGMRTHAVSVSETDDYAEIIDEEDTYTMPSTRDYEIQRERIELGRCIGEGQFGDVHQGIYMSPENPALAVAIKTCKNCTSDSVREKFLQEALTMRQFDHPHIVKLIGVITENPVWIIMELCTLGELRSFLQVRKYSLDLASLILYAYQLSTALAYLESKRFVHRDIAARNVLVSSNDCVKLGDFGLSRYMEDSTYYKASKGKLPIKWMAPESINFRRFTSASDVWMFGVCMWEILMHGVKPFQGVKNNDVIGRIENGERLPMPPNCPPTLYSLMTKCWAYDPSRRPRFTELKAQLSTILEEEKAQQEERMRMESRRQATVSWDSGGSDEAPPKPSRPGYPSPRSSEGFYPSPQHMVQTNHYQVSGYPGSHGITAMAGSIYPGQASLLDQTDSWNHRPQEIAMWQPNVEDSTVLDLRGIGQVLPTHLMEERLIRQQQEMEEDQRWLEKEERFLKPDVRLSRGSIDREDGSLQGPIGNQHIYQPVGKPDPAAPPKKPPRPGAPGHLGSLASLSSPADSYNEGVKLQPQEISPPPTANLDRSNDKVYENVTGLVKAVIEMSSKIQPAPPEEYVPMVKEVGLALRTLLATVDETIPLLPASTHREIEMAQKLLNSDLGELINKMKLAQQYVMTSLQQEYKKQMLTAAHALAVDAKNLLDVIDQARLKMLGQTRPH
Sequence of Fibroblast growth factor 2 (Homo sapiens) (P09038 whole entry, looked up): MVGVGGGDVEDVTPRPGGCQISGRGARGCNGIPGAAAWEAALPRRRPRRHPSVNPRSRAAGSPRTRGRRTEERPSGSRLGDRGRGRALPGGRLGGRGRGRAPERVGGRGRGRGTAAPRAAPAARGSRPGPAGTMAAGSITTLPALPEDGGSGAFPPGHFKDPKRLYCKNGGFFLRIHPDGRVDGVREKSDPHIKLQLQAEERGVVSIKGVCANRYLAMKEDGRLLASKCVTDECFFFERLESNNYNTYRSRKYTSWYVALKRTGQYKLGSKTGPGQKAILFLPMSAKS

Regarding `Cc1cc2c(nc1C)CCCN2CC(O)CN1CCCc2nc(-c3ccc(Br)cc3)ccc21` (stereo not given), the composite z-score was 1.48 and 2.06 in assay [1]; 1.15 and 1.16 in assay [2]; 1.08 and 1.26 in assay [3]; 0.887 and 0.695 in assay [4]; 1.27 and 1.29 in [5]; 0.953 and 0.871 in [6]. For the same molecule, the composite z-score in [8] was 1.34 and 0.844; in assay [9], 1.15 and 1.36; in assay [11] it was 0.573 and 1.08; in assay [16], 1.4 and 1.8; in [17], 0.496 and 0.639; in assay [18], 0.501 and 0.62. For the same molecule, the composite z-score in assay [19] is 0.797 and 0.251; in assay [20], 1.13 and 1.11. For the same molecule, the z-score in [7] was -0.118 and 1.8; in assay [10], -0.104 (inactive) and -0.176 (inactive); in [12] it was -0.721 (inactive) and -1.07 (inactive); in assay [13], -0.0664 (inactive) and 0.806 (inactive); in assay [14], 0.0167 (inactive) and 0.382 (inactive); in [15] it was -0.362 (inactive) and -0.274 (inactive).
As to `C=CCN(C(=O)C1N(CCCCCCO)C(=O)C2C(C(=O)O)C3C=CC21O3)c1ccc(OC)cc1` (stereo not given), the composite z-score in assay [1] is -1.91 and -1.82; in assay [2], -1.26 and -1.68; in assay [3], 0.85 and -0.212; in assay [4], -1.05 and -2.02; in [5], -1.83 and -1.96; in assay [6] it was -2.95 and -1.96. Moreover, the composite z-score was -2.4 and -2.28 in assay [8]; -0.537 and -0.483 in assay [9]; 1.04 and -0.561 in [11]; -0.825 and -0.728 in [16]; -0.0791 and -0.0279 in [17]; -3.03 and -2.03 in assay [18]. The composite z-score in [19] is -1.75 and -1.28; in assay [20], -1.27 and -1.42. In addition, the z-score in assay [7] is 1.34 and 0.478; in assay [10] it was -1.09 (inactive) and -1.38 (inactive); in assay [12], 0.191 (inactive) and 0.252 (inactive); in [13], 1.51 (inactive); in assay [14] it was 0.0564 (inactive) and 0.724 (inactive); in [15], -0.933 (inactive) and -0.173 (inactive).
As to `C=CCN(C(=O)C(c1cccs1)N(C(=O)/C=C\C(=O)O)c1c(Cl)cccc1CO)c1ccc(OC)cc1` (stereo not given), the composite z-score was -1.78 and -1.48 in assay [1]; -1.15 and -0.74 in [2]; -0.93 and -0.641 in assay [3]; -1.13 and -0.594 in [4]; -2.61 and -1.19 in assay [5]; -2.55 and -1.44 in assay [6]. Besides, the composite z-score in assay [8] is -2.98 and -2.04; in assay [9], -0.55 and 0.213; in assay [11], -0.57 and -0.644; in [16], -1.33 and -0.327; in assay [17], -0.336 and -0.0209; in assay [18], -2.86 and -0.746. Besides, the composite z-score was -1.96 and -2.42 in assay [19]; -1.64 and -0.676 in assay [20]. The z-score is 1.26 and 1.98 in [7]; -1.47 (inactive) and -1.26 (inactive) in assay [10]; -0.266 (inactive) and 0.28 (inactive) in assay [12]; 0.894 (inactive) in assay [13]; -0.895 (inactive) and -0.346 (inactive) in assay [14]; -0.569 (inactive) and 0.595 (inactive) in assay [15].
Consider `COCn1c2ccccc2c2nnc(C(C)=O)nc21`, for which the composite z-score in assay [1] is 0.185 and -0.0618; in assay [2] it was -0.582 and -0.0453; in [3], 0.0699 and -0.0566; in assay [4], -0.0349 and 0.202; in assay [5], 0.295 and 0.221; in [6], 0.537 and 0.273. The composite z-score in assay [8] was 0.419 and 0.53; in assay [9] it was -0.114 and -0.144; in assay [11], -0.122 and 0.0561; in [16] it was -0.121 and -0.232; in assay [17], -0.274 and 0.0111; in assay [18] it was 0.331 and 0.417. The composite z-score in assay [19] is -0.302 and 0.13; in assay [20], 0.479 and 0.343. Besides, the z-score in assay [7] is -1.22 and -1.45; in assay [10], 0.891 (inactive) and 0.305 (inactive); in assay [12], -2.71 (inactive) and -2.58 (inactive); in assay [13] it was -0.843 (inactive) and -0.869 (inactive); in assay [14], 0.11 (inactive) and -0.0732 (inactive); in [15], 0.353 (inactive) and 0.754 (inactive).

These data come from PubChem BioAssay.
